Screens deposited in PubChem by National Center for Advancing Translational Sciences (NCATS).
Hits are enriched below; roughly 11% of the tested compounds scored in any of these assays.
HEK cytotox: Cytotoxic Profiling in HEK 293 Cell Line of Diverse Libraries Using Quantitative High-Throughput Screening; Potency, µM (top dose mostly 115 µM), most hits filed as inhibitors; HEK 293 viability, ATP luminescence (CellTiter-Glo), 48-72 h; hit rate 6.6% among 94,000; AID 1345083, 2018; also: nearly all actives have a fitted effect of over 60% in size
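Pintool-delivered compounds were incubated with HEK 293 cells (250 cells/well) at 37 degree Celsius for 48 or 72 hr. ATP-dependent luminescence (CellTiter-Glo) then reported remaining viable cells.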
3T3 cytotox: Cytotoxic Profiling in NIH 3T3 Cell Line of Diverse Libraries Using Quantitative High-Throughput Screening. NIH 3T3 viability, CellTiter-Glo ATP luminescence, 48-72 h. Potency, µM (highest dose often 96.7 µM), most hits filed as inhibitors. hit rate 4.3% among 94,000. AID 1345082, 2018; also: nearly all actives have a fitted effect of over 55% in size
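Cytotoxicity is measured as loss of cellular ATP: NIH 3T3 cells (400/well) are exposed to compound for 48 or 72 hr at 37 °C, then CellTiter-Glo luminescence is imaged after 10 min at room temperature.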
Luciferase inh: Firefly luciferase inhibition profiling of diverse chemical library using quantitative high-throughput screening | Luciferin 4-monooxygenase (Photinus pyralis), P08659 | purified P. pyralis luciferase, luminescence, biochemical | Potency, µM (top dose mostly 115 µM), most hits filed as inhibitors | hit rate 2.5% among 76,000 | AID 1347043, 2019; also: nearly all actives have a fitted effect of over 65% in size
Target sequence (P08659 whole entry, looked up): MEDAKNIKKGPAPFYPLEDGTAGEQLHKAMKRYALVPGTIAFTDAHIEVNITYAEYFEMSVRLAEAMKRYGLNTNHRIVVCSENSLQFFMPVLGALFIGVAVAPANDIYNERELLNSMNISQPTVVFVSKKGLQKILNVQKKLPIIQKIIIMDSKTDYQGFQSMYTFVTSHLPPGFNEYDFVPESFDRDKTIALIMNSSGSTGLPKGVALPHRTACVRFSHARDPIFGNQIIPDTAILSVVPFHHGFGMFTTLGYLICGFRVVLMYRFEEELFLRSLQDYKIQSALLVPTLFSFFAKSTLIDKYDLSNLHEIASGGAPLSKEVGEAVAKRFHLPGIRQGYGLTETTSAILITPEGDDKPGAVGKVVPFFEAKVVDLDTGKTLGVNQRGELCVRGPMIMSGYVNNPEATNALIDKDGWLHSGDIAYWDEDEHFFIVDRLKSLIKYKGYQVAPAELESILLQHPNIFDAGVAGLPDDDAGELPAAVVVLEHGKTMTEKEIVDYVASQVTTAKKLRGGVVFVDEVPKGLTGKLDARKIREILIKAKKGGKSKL
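FLuc 10nM, D-luciferin 10uM, ATP 10uM, Mg acetate 10mM, Tris acetate pH 7.5, Tween/BSA; cpd qHTS; enzyme added last; CCD luminescence.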
hNpr1 antagonist: Natriuretic polypeptide receptor (hNpr1) antagonism - Primary qHTS; AID 1347048, 2019; Potency, µM (top dose mostly 46.3 µM), most hits filed as inhibitors; hit rate 1.6% among 76,000; HEK293 hNpr1 GloSensor cGMP, ANP-stimulated luminescence; Atrial natriuretic peptide receptor 1 (Homo sapiens), P16066; calls by dose curve; also: nearly all actives have a fitted effect of over 60% in size
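Compound pre-incubated 30 min at room temperature on GloSensor-loaded HEK293 cells stably carrying hNpr1 and the pGS-40F cGMP biosensor. Stimulation uses hNppA at 0.1 nM final; luminescence is taken at baseline and 20 min post-agonist.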
Each line names hits and unclear results; the compound was inactive in the other large screens. Unless noted, calls follow the shape of the dose curve; as a rule, active = well fitted curve in the direction sought with a large enough effect; inconclusive = small, poorly fitted or top-dose-only effect, or another doubt; inactive = no such curve, though single readings can be large; an effect the other way counts as inactive or inconclusive.

O=C1N(CCc2ccccc2)CCOC12CCN(Cc1ccc(F)c(Cl)c1)CC2	HEK cytotox 79µM, 3T3 cytotox 45µM, hNpr1 antagonist inconclusive
Cc1nn(-c2ccccc2)c2c1C(C1CC1)N(C1CN(C(=O)NC(C)(C)c3ccccc3)C1)C2=O (stereo not drawn)	HEK cytotox inconclusive, 3T3 cytotox 14.1µM (no result: Luciferase inh, hNpr1 antagonist)
Oc1ccccc1CN1CCNc2cnc(Nc3ccccc3)cc2C1	HEK cytotox inconclusive, 3T3 cytotox inconclusive, hNpr1 antagonist inconclusive
CN1CCC(Cn2ccc3c(N4CCOCC4)nc(-c4cccc(N5CCOCC5)c4)cc32)CC1	HEK cytotox inconclusive, 3T3 cytotox 32µM
Cc1cccc(CNC(=O)C2CCN(C(=O)c3ncn4c3COC(c3ccc(F)cc3)C4)CC2)c1 (stereo not drawn)	Luciferase inh 45µM
O=C(NCc1ccc(F)cc1)N1CCC(c2noc(-c3ccccn3)n2)C1 (stereo not drawn)	none
CCN1c2cc(C(=O)Nc3ccc(C(C)C)cc3)ccc2C(=O)N2CCCCC21 (stereo not drawn)	HEK cytotox 18µM, 3T3 cytotox inconclusive, Luciferase inh inconclusive
COc1cccc(NC(=O)c2ccc3c(c2)N(C)C2CCCCCN2C3=O)c1 (stereo not drawn)	HEK cytotox inconclusive, 3T3 cytotox inconclusive, Luciferase inh inconclusive
Cc1ccccc1C(=O)N1CCC(c2nn(-c3ccccn3)c(=O)[nH]2)CC1	none (no result: Luciferase inh, hNpr1 antagonist)
Cc1ccc(C(=O)N2CCCC3(C2)Nc2cccnc2NC3=NC2CCCC2)cc1F (stereo not drawn)	HEK cytotox 71µM, 3T3 cytotox inconclusive
CCC(C)NC(=O)N1CC(c2nc(CCOCC3CCOCC3)no2)C1 (stereo not drawn)	none
CN1CCCC1CCNc1nccc(-c2cnn(-c3ccc(F)cc3)c2)n1 (stereo not drawn)	HEK cytotox 44.7µM, 3T3 cytotox inconclusive, Luciferase inh inconclusive
COc1cccc(-c2cc(C(=O)NCc3cccc(C(F)(F)F)c3)c3cnn(C)c3n2)c1	HEK cytotox 25.1µM, 3T3 cytotox inconclusive (no result: Luciferase inh, hNpr1 antagonist)
Cc1ccc(C2c3cc(OCc4nc(C(=O)NCC(C)C)co4)ccc3CCN2C(=O)C2CC2)cc1 (stereo not drawn)	HEK cytotox 40µM, 3T3 cytotox inconclusive
CN1C(=O)[C@@H]2C[C@@H](CN2Cc2ccnc3ccccc23)Oc2ccccc21	HEK cytotox inconclusive, 3T3 cytotox 89µM
COc1ccc(-c2nc(C3CC(=O)N(c4ccc(OC)c(OC)c4)C3)no2)c(OC)c1 (stereo not drawn)	HEK cytotox inconclusive, 3T3 cytotox inconclusive
O=C(Nc1cccc(F)c1)N1CC(Oc2ccc(-c3nc(-c4ccccc4)no3)cc2)C1	HEK cytotox inconclusive, 3T3 cytotox inconclusive, Luciferase inh 2.5µM, hNpr1 antagonist 7.1µM
C=CCOCC(O)CN1CCC(=O)N(C2CCCC2)Cc2c1ccc(OC)c2OCC=C (stereo not drawn)	HEK cytotox inconclusive (no result: Luciferase inh, hNpr1 antagonist)
O=C(NCCCc1ccccc1)C1CCN(C(=O)N2CC3CC(C2)[C@H]2CCCC(=O)N2C3)CC1 (stereo partly drawn)	none
CCOC(=O)CCNC(=O)N1CCOc2ccc(CN3CCc4ccccc4C3)cc2C1	none
COCCCn1c(=O)c(C(=O)N2CCN([S+](=O)([O-])c3ccc(C)cc3)CC2)nc2cccnc21	none (no result: Luciferase inh, hNpr1 antagonist)
Cn1ncc2c(C(=O)Nc3ccc(F)cc3)cc(-c3ccc(C(F)(F)F)cc3)nc21	none (no result: Luciferase inh, hNpr1 antagonist)
O=C(NCC1CCNC1)C1CCN(c2nc(-c3ccccc3)nc3c2CCC3)CC1 (stereo not drawn)	HEK cytotox inconclusive, 3T3 cytotox 79µM
COc1cccc(-c2ccc(CN3CCCC(NC(=O)Nc4ccccc4)C3)cc2)c1 (stereo not drawn)	HEK cytotox inconclusive, 3T3 cytotox 22.4µM (no result: Luciferase inh, hNpr1 antagonist)
COc1ccccc1C(=O)N1CCC(N2C(=O)c3c(c(C)nn3-c3ccccc3)C2C)CC1 (stereo not drawn)	HEK cytotox 39.8µM, 3T3 cytotox inconclusive (no result: Luciferase inh, hNpr1 antagonist)
O=C1C(O)C2(CCCCC2)N1C1CCN(Cc2ccc(F)c(F)c2)CC1 (stereo not drawn)	none
O=C(NCCOc1ccccc1)c1cnc2n1CCN(Cc1ccc3[nH]ccc3c1)CC2	HEK cytotox inconclusive, 3T3 cytotox inconclusive
CC(C)c1nc2c(c(-c3ccc(O)cc3)n1)CCN(Cc1cccc3ccccc13)CC2	HEK cytotox 25µM, 3T3 cytotox inconclusive, hNpr1 antagonist inconclusive
COc1cccc(C(O)c2nc(C(=O)Nc3ccc4c(c3)CC(=O)N4)c(C)o2)c1 (stereo not drawn)	HEK cytotox 100µM, 3T3 cytotox inconclusive
CCCOCCCNC(=O)c1c(C)noc1-c1ccc(C(C)(C)C)cc1	HEK cytotox 35.5µM, 3T3 cytotox inconclusive
Cc1ccc(F)cc1NC(=O)c1cc(-c2ccc[nH]2)n[nH]1	HEK cytotox inconclusive, Luciferase inh 40µM
CC1=Nc2cc(C(=O)NCCCN(C)C)ccc2Sc2ccc(F)cc21	HEK cytotox 50µM, 3T3 cytotox inconclusive
CCCCCC(=O)Nc1ccc([C@H]2OCC(=O)N(Cc3nccn3C)[C@@H]2CO)cc1	Luciferase inh 71µM
O=C(Nc1cc(F)cc(F)c1)N1CCCC2(C1)Nc1cccnc1NC2=NC1CCCC1 (stereo not drawn)	HEK cytotox 40µM, 3T3 cytotox inconclusive
Cc1noc(C)c1-c1cc2cc(C(C)C)oc2c(NC2CCOCC2)n1	HEK cytotox 100µM, 3T3 cytotox inconclusive
Cc1cnc(C2CCOCC2)n1CCNC(=O)c1cccn1C	none (no result: Luciferase inh, hNpr1 antagonist)
COc1cc(F)ccc1-c1nc(N2CCOCC2)cc2c1CN(CC1CC1)C2=O	HEK cytotox inconclusive
O=C(O)c1cccc(-c2n[nH]c3c2CC(=O)N(CCOc2ccccc2)C3)c1	3T3 cytotox inconclusive
Cc1cccc(N2CCN(C(=O)c3ccc4c(c3)N(C)C3CCCCN3C4=O)CC2)c1 (stereo not drawn)	HEK cytotox 32µM, 3T3 cytotox inconclusive
Cc1cc(C(=O)N2CCC(Cc3ccc(C(N)=O)cc3)CC2)n(C)n1	HEK cytotox inconclusive
O=C(C[C@@H]1CCNC[C@@H]1Cc1cc(CC2CCCCC2)on1)NCc1ccco1	HEK cytotox 45µM, 3T3 cytotox 100µM, hNpr1 antagonist inconclusive
O=C(C1CCCN1C(=O)NC1CCCC1)N1CCCC(c2nc3ncccc3[nH]2)C1 (stereo not drawn)	none (no result: Luciferase inh, hNpr1 antagonist)
Cn1ncc2c(C(=O)NCCc3ccc(F)cc3)cc(-c3ccc(Cl)cc3)nc21	HEK cytotox inconclusive (no result: Luciferase inh, hNpr1 antagonist)
Cc1ccc(C(=O)N2CCC23Cc2ccccc2NC3=O)cc1 (stereo not drawn)	HEK cytotox 100µM
COc1ncccc1Nc1cnc2ccc(N(C)C)nn12	HEK cytotox inconclusive, 3T3 cytotox inconclusive
O=C1CO[C@H]2CCN(CCCc3ccccc3)CC[C@@H]2N1c1ccccc1	HEK cytotox 100µM, 3T3 cytotox 89.1µM
CNC(=O)c1cc(C)nc2onc(C3CCCN3C(=O)c3ccc(C)cc3)c12 (stereo not drawn)	none (no result: Luciferase inh, hNpr1 antagonist)
CCc1nc2c(c(-c3ccc(Cl)cc3)n1)CCN(Cc1cccc3ccccc13)CC2	HEK cytotox 45µM
